# Source: PubChem (National Center for Advancing Translational Sciences (NCATS))
# Sampled rows, rich in hits. Any-hit rate of the full collection: about 4.8%.
# ATXN2 expr inh – Primary qHTS for Inhibitors of ATXN expression. 360,000 tested, 0.72% active. HEK-293 ATXN2-luciferase reporter, luminescence, 24 h. Potency, µM (series often up to 57 µM), for the others: top-dose activity change, negative = inhibition, hits mostly inhibitors. AID 1745845, 2022; note: potency is the fitted concentration of half-maximal effect; % is set by controls: 0 for no effect and ±100 for the full control effect; nearly all actives have a fitted effect of over 55% in size
#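 qHTS (up to 57 uM final) was run with 24 h compound exposure of reporter cells at 37 °C. Each well was multiplexed: SteadyGlo luminescence measured ATXN2-luciferase expression after a fluorogenic Gly-Phe-AFC viability readout (25 uM final).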
# TGFb SMAD3 inh – qHTS for Inhibitors of TGF-b | HepG2 CAGA-GFP TGF-b/SMAD3 reporter, GFP fluorescence, 18 h; TGF-beta stimulated, 500 pg/mL final | Potency, µM (series often up to 46.1 µM), for inactives: at the highest dose activity, negative = inhibition, actives largely listed as inhibitors | 410,000 tested, 1.2% active | AID 588855, 2011; note: potency is the fitted concentration of half-maximal effect; % is set by controls: 0 for no effect and ±100 for the full control effect; nearly all actives have a fitted effect of over 65% in size
#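 Smad-responsive CAGA-GFP expression was quantified in HEPG2 cells exposed to compounds and 500 pg/mL final TGF-beta for 18 h at 37 degrees C; unstimulated wells defined full inhibition.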
# D3 antag – qHTS of D3 Dopamine Receptor Antagonist: qHTS; D(3) dopamine receptor (Homo sapiens), P35462; D3R cells, DiscoveRx beta-arrestin luminescence, antagonist mode; hits give low values; max response, negative = inhibition, %; 360,000 tested, 2.5% active; in the data active = max response below about -50%; inconclusive = no clear call, values can overlap the other calls; note: % is set by controls: 0 for no effect and ±100 for the full control effect
# Target sequence (P35462 whole entry, looked up): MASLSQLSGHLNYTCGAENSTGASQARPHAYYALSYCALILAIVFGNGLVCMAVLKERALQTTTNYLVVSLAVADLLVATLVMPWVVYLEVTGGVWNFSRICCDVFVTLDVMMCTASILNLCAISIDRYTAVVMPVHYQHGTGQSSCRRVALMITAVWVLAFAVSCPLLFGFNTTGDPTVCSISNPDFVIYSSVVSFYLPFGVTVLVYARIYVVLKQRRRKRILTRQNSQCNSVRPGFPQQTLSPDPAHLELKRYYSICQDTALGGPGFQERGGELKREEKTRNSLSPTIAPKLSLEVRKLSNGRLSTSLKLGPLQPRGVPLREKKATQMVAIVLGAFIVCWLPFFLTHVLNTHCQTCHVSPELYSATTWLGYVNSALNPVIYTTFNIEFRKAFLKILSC
#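 Cells expressing the human receptor were seeded at 1500 cells/well, incubated overnight at 37 degrees C in 5% CO2, then exposed to library compounds with dopamine controls for 90 minutes at 37 degrees C before luminescent detection.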
# D3 ag – qHTS of D3 Dopamine Receptor Agonist: qHTS; 410,000 tested, 0.58% active; max activation, %; D(3) dopamine receptor (Homo sapiens), P35462; D3R DiscoveRx beta-arrestin cells, luminescence, 90 min; in the data active = max activation above about 30%; note: 0% is about no effect
#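 Cells at 1500/well, incubated overnight, then treated with pinned compounds (dopamine as control) for 90 min at 37 degrees C. DiscoveRx reagent added for 30 - 60 minutes at room temperature; luminescence read.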
# HepG2 tox – qHTS for Inhibitors of TGF-b: Cytotox Counterscreen | HepG2 CAGA-GFP viability, ATP luminescence, 18 h | Potency, µM (highest dose often 46.1 µM), inactives show at the highest dose activity change, negative = cytotoxicity, actives largely listed as cytotoxic | 410,000 tested, 0.76% active; note: potency is the fitted concentration of half-maximal effect
#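 CellTiter-Glo luminescence gave cytotoxicity after 18 hours at 37 degrees C. The cells were HepG2 CAGA-GFP in 1% FBS DMEM, stimulated with 500 pg/mL TGF-beta after compound addition. %Activity was normalised to no-cell wells (complete cell-killing) and DMSO (no toxicity), and curves were fitted and classified.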
# S2 tox – Viability Counterscreen for Primary qHTS for Inhibitors of ATXN expression | Potency, µM (titrated, usually from 56.7 µM), usual class: cytotoxic | 400,000 tested, 0.49% active | AID 651635, 2014 | S2 cells (HEK-293 line with an ATXN2-luciferase reporter) viability, CellTiter-Fluor protease fluorescence, 24 h; note: potency is the fitted concentration of half-maximal effect; nearly all actives have a fitted effect of over 40% in size
# * marks the source's active call; other numbers are inactive results; i = inactive; ? = inconclusive; . = no result given; ! = not confirmed by another sample. Unless noted, calls come from the whole dose curve; as a rule, active = well fitted curve in the direction sought with a large enough effect; inconclusive = small, poorly fitted or top-dose-only effect, or another doubt; inactive = no such curve, though single readings can be large; an effect the other way counts as inactive or inconclusive.
SMILES,ATXN2 expr inh,TGFb SMAD3 inh,D3 antag,D3 ag,HepG2 tox,S2 tox
O=C1C=CC(=O)N1c1ccc(O)cc1,.,?,-15.7,-4.9,7.94µM*,i
COCCNC(=O)C1(C)Cc2c(-c3ccc(NC(C)=O)cc3)ccnc2O1 (stereo unspecified),11.0%,14.3%,-1.7,-10.5,6.6%,i
O=C(O)/C=C/C(=O)c1c(-c2ccccc2)[nH]c2ccccc12,7.0%,12.6µM*,8.7,0.1,-2.2%,i
CC(C)CC1Nc2ncnc(N3CCN(c4ccccc4)CC3)c2N(Cc2ccc(Cl)cc2)C1=O (stereo unspecified),-3.0%,3.2%,-23.1,-9.9,-4.1%,?
Cc1ccc(N2C(=O)CC(N3CCN(C4CCc5ccccc5C4)CC3)C2=O)cc1 (stereo unspecified),2.9%,-9.2%,-54.8*,-13.9,-5.4%,i
C/C=C(\C)NNC(=O)Cc1ccc(OC)cc1,.,0.1%,.,.,1.1%,.
CN(C)CCCNC(=O)C[C@H]1C[C@H](C(=O)N2CCOCC2)[C@@]2(CCC3CCCC3)c3[nH]c4cc(-c5ccco5)ccc4c3CCN2C1=O,25.1µM*,?,-7.0,-8.5,-104.4%,.
CN(C)c1ccc(-c2cc(C3C4C=CCCC4(C)C(=O)N3Cc3ccccc3)ccc2F)cc1 (stereo unspecified),.,1.9%,.,.,7.2%,.
Cc1nn(-c2ccccn2)c2c1-c1nc(N)sc1CC2,.,-7.4%,.,.,-7.7%,.
CCCCC(C)Sc1nc2c([nH]1)c(=S)n(C)c(=O)n2C (stereo unspecified),-28.1%,?,27.5,23.9,2.5%,?
CCCCCCCCCCCCOCCOCCOCCOCCOCCOCCOCCOCCOCCO,?,.,.,10.4,.,i
COc1ccc(NC(=O)CN2CCC(C(=O)c3ccc(F)cc3)CC2)c(OC)c1,-15.6%,-25.0%,-73.3*,-16.6,-7.5%,i
CCCn1cc(S(=O)(=O)CC(=O)NC2CCCCC2)c2ccccc21,6.2%,-0.1%,-66.1*,-24.7,2.5%,i
CCc1cc[n+](CC(=O)c2ccc(F)cc2)cc1C(=O)O,.,-8.5%,.,.,2.5%,.
Clc1cccc(-c2nc3ccc(Br)cn3c2Cc2ccsc2)c1,58.2%,?,31.5,6.2,-14.5%,?
CCN(CC)CCOc1ccc(/C(=C(/Cl)c2ccccc2)c2ccccc2)cc1,25.1µM*!,?,-65.9*!,.,10µM*!,.
COc1cccc(C(=O)N2CCN(Cc3ccc4c(c3)OCO4)CC2)c1OC,-16.8%,9.1%,-67.4*,-3.0,0.7%,i
OC(c1ccccc1)(c1ccccc1)C1CCN(CCCOc2ccc3c(c2)CCCC3)CC1,17.8µM*,.,-16.7,5.1,.,25.1µM*
COc1cccc(N2C(=O)CSC23C(=O)N(Cc2ccccc2F)c2ccccc23)c1 (stereo unspecified),-20.5%,-8.2%,.,-6.1,-16.6%,i
CC(C)CNC(=O)C1=CC(c2ccc3c(c2)OCO3)=NS(=O)(=O)N1C,1.3%,?,.,-0.3,-7.3%,i
CCOc1cc(C2C(C(=O)c3ccccc3)=C(C(=O)OC)Nc3nnnn32)ccc1O (stereo unspecified),-7.9%,0.0%,-55.2*,0.9,-2.6%,i
Cc1cc(N2CCN(C)CC2)nc2ccc(NC(=S)NCCN3CCc4ccccc4C3)cc12,.,?,-75.7*,-20.2,-63.5%,.
COc1cc(C(CCN2CCCC2)c2c(OC)cc(OC)c3c(C)cc(=O)oc23)cc(OC)c1OC (stereo unspecified),10.4%,2.9%,0.0,-46.3,-0.5%,?
O=C(c1ccccc1F)N1CCN(Cc2ccccc2F)CC1,-16.0%,-0.4%,-57.3*,-12.2,9.6%,i
O=C(c1cccc(Cn2cccn2)c1)N1CCC(n2c(C3CCCO3)nc3cc(C(F)(F)F)ccc32)CC1 (stereo unspecified),.,.,.,.,.,i
SMILES,ATXN2 expr inh,TGFb SMAD3 inh,D3 antag,D3 ag,HepG2 tox,S2 tox
COC(=O)c1[nH]c2ccc(C)cc2c1NC(=O)CN1CCc2cc(OC)c(OC)cc2C1,-4.3%,1.9%,7.0,-8.6,-16.9%,i
Cc1cc(C)n(-c2cccc(C(=O)NCC3Cc4cccc(-c5cccnc5)c4O3)c2)n1 (stereo unspecified),.,.,.,.,.,i
Cc1cc(O)c(C(c2cccc(F)c2)N2CCN(c3ccccc3)CC2)c(=O)n1Cc1ccco1 (stereo unspecified),.,0.5%,.,-16.4,-0.5%,.
CCCCCCn1cc(C(=O)O)c(=O)c2ccccc21,-1.8%,0.2%,-62.5*,2.1,-4.3%,i
CC(N)c1csc(NC(=O)Nc2cccc(C(F)(F)F)c2)n1 (stereo unspecified),?,?,-54.0*,-18.8,20µM*,?
CC1=C(C)/C(=N\OS(=O)(=O)c2ccccc2)C=CC1=O,10µM*,?,-88.8*,-5.3,14.1µM*,11.2µM*
COc1cc2[nH]c(C(=O)NCCc3ccccc3)cc2c(OC)c1OC,-2.3%,-6.4%,-61.1*,-14.8,-16.3%,i
CCn1cc(C(=O)NCCc2ccccc2)c(=O)c2cc(F)c(N3CCN(C)CC3)cc21,15.4%,6.3%,-19.0,-0.7,-39.8%,?
COc1ccccc1C(=O)N[C@@H]1c2ccccc2C2(CCN(Cc3c(O)cccc3OC)CC2)[C@H]1O,.,.,.,.,.,i
COc1cc(-c2ccc3oc(-c4ccsc4)c(C#CC4(O)CCCCC4)c3c2)cc(OC)c1OC,-33.0%,?,77.0,36.2*,-2.8%,?
CC(C)C(Cl)=NOC(=O)Nc1ccc(F)cc1,?,-11.0%,-12.2,-8.5,20µM*,21.2µM*
O=C(Nc1ccccc1F)c1csc(COCCO)n1,23.3%,-7.3%,-134.2*,-23.8,0.0%,i
COc1cc(CNC(=O)Nc2nc(C(N)Cc3ccc(Cl)cc3)cs2)cc(OC)c1OC (stereo unspecified),?,?,7.0,1.5,17.8µM*,25.1µM*
Cn1c(C(=O)N2CCN(Cc3ccc4c(c3)OCO4)CC2)cc2sccc21,-25.1%,-15.0%,-96.1*,-32.0,-24.3%,i
COc1ccc(Nc2c3c(nc4ccc(NC(=O)c5cc(Cl)ccc5OC)cc24)CCCC3)cc1OC,3.16µM*,10µM*,.,-15.6,7.08µM*,7.08µM*
COc1cc(F)ccc1-c1cc(C(=O)Nc2ccc(C)c(NS(C)(=O)=O)c2)[nH]n1,2.8%,?,-9.6,-18.8,-61.3%,i
CCCN(CCC)CCCNC(=O)c1cnn(-c2ccc(F)cc2)c1-n1cccc1,-17.7%,-5.1%,.,-16.6,-19.8%,i
